From PubChem BioAssay AID652106 (National Center for Advancing Translational Sciences (NCATS), 2013)
Among all 370,000 compounds or so, about 500 (0.14%) were called active. Another 2% or so got no clear call; they are omitted. The call rests on the fitted dose curve; in most records, active means well fitted activation curve with a large enough effect; inconclusive means small, poorly fitted or top-dose-only effect; inactive means no such curve, though single readings can be large or run the other way. The entries come from a sample that favours actives as a whole. Entries that show only a call come without a potency.

Experiment: qHTS of alpha-syn Inhibitors; further: nearly all actives have a fitted effect of over 65% in size
Conditions: Yeast expressing alpha-synuclein, BacTiter-Glo, 24 h; Potency: growth rescue; series mostly up to 46.1 µM
Description: The goal of this project is to identify new chemical probes capable of reversing the toxicity associated with the Parkinson disease-related protein, alpha-synuclein. Compounds will be selected on their ability to restore growth in yeast cells expressing toxic levels of alpha-synuclein. These compounds will provide a complementary approach to deciphering the tangled mechanisms of toxicity and protection that we have uncovered through genome-wide genetic screens and are beginning to uncover in a large-scale proteomics analysis with mass spectroscopy. To this end, a miniaturized assay was developed to be screened against the Molecular Libraries Small Molecule Repository (MLSMR) to discover alpha-synuclein inhibitors. Please note that in the set-up this yeast-based assay compounds that inhibit as alpha-syn, have a read-out as activators. NIH Chemical Genomics Center [NCGC] NIH Molecular Libraries Probe Centers Network [MLPCN] MLPCN Grant: NS060957 Assay Submitter (PI): Susan Lindquist, Whitehead Institute/MIT
Dispense 2.5 microL yeast galactose medium per 1536-well plate, pin compound, dispense 2.5 microL alpha-synuclein expressing yeast in galactose medium at OD600=0.02 (pregrown in raffinose medium to mid-log phase) per well, incubate for 24 hr at 30 deg C, and cell growth will be measured using 5 microL of Bactiter/Glo reagent to entire plate and read using Luminescence Protocol in ViewLux.
Potency means the concentration at half of the fitted maximal effect.

| SMILES | Potency |
| --- | --- |
| c1ccc(Cc2nn3c(Cn4cnc5ccccc54)nnc3s2)cc1 | inactive |
| CC(=O)NCC1=C(c2ccc3ccccc3c2)C[C@@H]2CC[C@H]1N2Cc1ccco1 | inactive |
| Cc1ncoc1C(=O)NCC1=C(c2cccc3ccccc23)C[C@@H]2CC[C@H]1N2Cc1ccco1 | inactive |
| C[C@@H]1C[C@@H]2O[C@H]2/C=C\C=C\C(=O)Cc2c(Cl)c(O)cc(O)c2C(=O)O1 | 7.94 µM (active) |
| CC(=O)c1c(O)c(C)c(O)c(Cc2c(O)c3c(c(C(=O)/C=C/c4ccccc4)c2O)OC(C)(C)C=C3)c1O | inactive |
| O=C(O)/C=C/c1ccc2c(c1)OCO2 | inactive |
| COc1ccc(NC(=O)Nc2cccc3cccnc23)cc1 | inactive |
| O=C(NCC1=C(c2ccc3ccccc3c2)C[C@@H]2CC[C@H]1N2Cc1ccco1)c1cccs1 | 3.55 µM (active) |
| N#Cc1c(Cl)c(Cl)c(Cl)c(C#N)c1Cl | inactive |
